Calls of active or inactive are those of the source. Unless noted, no rule for the calls is given here.

The nature of test [1]: compounds binding Alexa647 anti-His antibody – biochemical, small-molecule microarray, 635 nm fluorescence, artefact control for SMM control protein annotation, primary screen (AID 1128).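 Also: score merges feature fluorescence with signal-to-noise for each printed compound spot.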 Particulars: higher = more signal.
The test system of test [2] is Human papillomavirus type 1a E7 protein (residues 1-88). Kind of test: HPV1a E7 small-molecule binders, primary screen, biochemical, small-molecule microarray, residues 1-88, 635 nm (AID 1129). To be noted: small-molecule microarray binding, fluorescence 635 nm; higher = more signal.
The target of test [3] is Focal adhesion kinase 1 (Homo sapiens) (UniProt Q05397). Kind of test: PTK2 protein binding on printed compound slides – biochemical, small-molecule microarray, 635/667 nm fluorescence, BSA, DTT, primary screen (AID 1130).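 Also: composite of spot emission at 667 nm and signal to noise over triplicate slides.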 To be noted: 635 nm fluorescence, higher = more signal.
Sequence of Focal adhesion kinase 1 (Homo sapiens) (Q05397 whole entry, looked up): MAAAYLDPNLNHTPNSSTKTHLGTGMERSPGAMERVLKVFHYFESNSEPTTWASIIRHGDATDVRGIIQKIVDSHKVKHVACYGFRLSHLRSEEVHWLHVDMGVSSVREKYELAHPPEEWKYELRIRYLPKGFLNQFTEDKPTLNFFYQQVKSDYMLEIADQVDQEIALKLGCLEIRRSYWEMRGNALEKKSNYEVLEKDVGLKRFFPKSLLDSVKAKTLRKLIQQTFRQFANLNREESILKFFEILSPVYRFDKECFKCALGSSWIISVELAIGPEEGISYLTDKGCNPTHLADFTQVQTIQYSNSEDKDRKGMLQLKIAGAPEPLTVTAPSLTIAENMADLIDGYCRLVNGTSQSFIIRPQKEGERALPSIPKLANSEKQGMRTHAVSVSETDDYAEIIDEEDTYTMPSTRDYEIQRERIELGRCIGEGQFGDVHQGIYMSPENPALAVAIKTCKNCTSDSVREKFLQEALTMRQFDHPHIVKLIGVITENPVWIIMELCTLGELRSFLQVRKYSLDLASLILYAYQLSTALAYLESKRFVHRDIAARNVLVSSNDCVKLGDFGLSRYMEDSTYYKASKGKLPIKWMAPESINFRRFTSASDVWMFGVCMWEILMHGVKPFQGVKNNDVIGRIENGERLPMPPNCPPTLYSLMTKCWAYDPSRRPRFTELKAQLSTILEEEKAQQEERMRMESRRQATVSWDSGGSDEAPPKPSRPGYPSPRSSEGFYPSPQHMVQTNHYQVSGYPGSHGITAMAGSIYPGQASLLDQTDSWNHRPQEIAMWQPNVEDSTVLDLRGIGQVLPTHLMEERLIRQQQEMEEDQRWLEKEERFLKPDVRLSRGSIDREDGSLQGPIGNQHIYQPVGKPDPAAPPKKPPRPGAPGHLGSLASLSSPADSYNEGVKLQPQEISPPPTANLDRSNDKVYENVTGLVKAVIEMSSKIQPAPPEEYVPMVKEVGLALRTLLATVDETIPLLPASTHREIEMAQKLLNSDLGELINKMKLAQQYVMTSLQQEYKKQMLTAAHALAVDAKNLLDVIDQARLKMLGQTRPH
Test [4] relates to Fibrinogen (Alexa647-labelled). The test can be described thus: Alexa647-fibrinogen binding to printed small molecules – biochemical, small-molecule microarray, 635/667 nm fluorescence, artefact control for SMM control-protein annotation, profiling panel (AID 1131).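 Also: z-score merges 667 nm fluorescence with per-spot signal-to-noise over triplicate slides.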 Particulars: fibrinogen-A647 binding fluorescence, higher = more signal.
In test [5] the target is Follistatin (Homo sapiens) (UniProt P19883). The test can be described thus: FST protein binding to printed compounds – biochemical, small-molecule microarray, 635/667 nm fluorescence, primary screen (AID 1132). To be noted: 635 nm fluorescence, higher = more signal.
Sequence of Follistatin (Homo sapiens) (P19883 whole entry, looked up): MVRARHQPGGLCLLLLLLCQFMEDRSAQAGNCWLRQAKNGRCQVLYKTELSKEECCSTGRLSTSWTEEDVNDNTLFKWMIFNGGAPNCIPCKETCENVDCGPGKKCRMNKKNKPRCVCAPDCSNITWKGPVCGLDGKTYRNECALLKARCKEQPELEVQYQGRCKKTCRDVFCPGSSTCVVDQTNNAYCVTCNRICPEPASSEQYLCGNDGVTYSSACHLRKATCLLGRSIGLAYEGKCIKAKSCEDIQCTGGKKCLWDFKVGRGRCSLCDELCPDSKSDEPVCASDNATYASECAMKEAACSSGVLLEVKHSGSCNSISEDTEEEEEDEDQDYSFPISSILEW
Test [6] deals with Fibroblast growth factor 2 (Homo sapiens) (UniProt P09038). The test can be described thus: basic fibroblast growth factor binding to printed compounds – biochemical, small-molecule microarray, 635/667 nm fluorescence, primary screen (AID 1133). Particulars: FGF2, fluorescence 635/667, higher = more signal.
Sequence of Fibroblast growth factor 2 (Homo sapiens) (P09038 whole entry, looked up): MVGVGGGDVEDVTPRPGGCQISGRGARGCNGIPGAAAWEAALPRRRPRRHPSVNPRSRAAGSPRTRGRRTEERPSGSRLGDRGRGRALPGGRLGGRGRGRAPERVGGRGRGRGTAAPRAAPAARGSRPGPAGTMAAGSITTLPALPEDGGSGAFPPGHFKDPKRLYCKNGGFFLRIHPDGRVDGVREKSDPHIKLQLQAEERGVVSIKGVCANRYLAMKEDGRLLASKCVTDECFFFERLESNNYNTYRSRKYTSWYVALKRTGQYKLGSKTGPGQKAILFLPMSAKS
Test [7] is described as follows: JC-1 mitochondrial potential readout, lung cancer cells – cell-based, A549, JC-1 fluorescence, basal, 24 h, 100 nL, profiling panel (AID 1138).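 Also: A549 lung adenocarcinoma cells under basal conditions with no added stimulus; test concentration not given here.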 Particulars: higher = more signal.
The subject of test [8] is Lefty1. The test can be described thus: Lefty1 protein binding to printed compounds – biochemical, small-molecule microarray, 635/667 nm fluorescence, primary screen (AID 1139). Particulars: fluorescence 635/667, higher = more signal.
In test [9] the test system is wheat germ agglutinin (Triticum aestivum), Alexa647-labelled. Kind of test: Alexa647-WGA lectin binding to printed small molecules – biochemical, small-molecule microarray, 635/667 nm fluorescence, artefact control for SMM control-protein annotation, profiling panel (AID 1140).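 Also: score merges 667 nm feature emission with signal to noise over triplicate slides.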 To be noted: WGA-A647 binding, 635 nm fluorescence, higher = more signal.
Test [10] has as its target Luciferin 4-monooxygenase (Photinus pyralis) (UniProt P08659). Kind of test: inhibition of purified Photinus pyralis luciferase – biochemical, luminescence, purified enzyme, 2006 set, primary screen (AID 1141).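 Also: cell-free assay with purified firefly luciferase at 100 ng per well in PBS; test concentration not given here.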 Particulars: purified firefly luciferase, SteadyGlo luminescence, 30 min; higher = more signal, called active from +8 up or from −8 down.
In test [11] the test system is Wnt5a (protein binding on small-molecule microarray). Kind of test: small molecules binding Wnt5a protein – biophysical, small-molecule microarray, 635/667 nm fluorescence, primary screen (AID 1142).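 Also: fluorescence read at 667 nm with signal to noise per printed feature.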 Particulars: 635 nm fluorescence, higher = more signal.
Test [12] is described as follows: ATP-based viability of Huh7 replicon cells – cell-based, CellTiter-Glo luminescence, basal, 48 h, cytotoxicity control for HCV replication inhibitor project, primary screen (AID 1143).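 Also: Huh7 hepatoma cells carrying a hepatitis C replication reporter with no stimulus; test concentration not given here.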 To be noted: higher = more signal, called active from +8 up or from −8 down. Background: In antiviral work, replicon cells carry a viral genome segment that copies itself.
Test [13] is described as follows: Pseudomonas biofilm growth suppression – PAO1 strain, BacTiter-Glo luminescence, LB-PBS, primary screen (AID 1144). To be noted: P. aeruginosa PAO1 biofilm, 12 h, higher = more signal.
The nature of test [14]: basal CRE-LacZ reporter activity in PC12 – cell-based, unstimulated, primary screen (AID 1145). Particulars: no forskolin, luminescence, 4.5 h, higher = more signal, called active from +8 up or from −8 down.
The nature of test [15]: forskolin-driven CRE-LacZ activity in PC12 – cell-based, CRE-LacZ reporter, forskolin-stimulated, primary screen (AID 1146).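 Also: PC12 cells with 6xCRE LacZ reporter stimulated by forskolin 10 µM; beta-galactosidase reporter signal reflecting CREB driven transcription.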 To be noted: luminescence, 4.5 h, higher = more signal, called active from +8 up or from −8 down.
The target in test [16] is Streptavidin (Streptomyces avidinii) (UniProt P22629). The test can be described thus: compounds binding control protein streptavidin – biophysical, small-molecule microarray, 635/667 nm fluorescence, artefact control for SMM compound annotation, primary screen (AID 1147).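 Also: signal reflects streptavidin binding to arrayed compounds as a control protein.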 To be noted: higher = more signal.
Sequence of Streptavidin (Streptomyces avidinii) (P22629 whole entry, looked up): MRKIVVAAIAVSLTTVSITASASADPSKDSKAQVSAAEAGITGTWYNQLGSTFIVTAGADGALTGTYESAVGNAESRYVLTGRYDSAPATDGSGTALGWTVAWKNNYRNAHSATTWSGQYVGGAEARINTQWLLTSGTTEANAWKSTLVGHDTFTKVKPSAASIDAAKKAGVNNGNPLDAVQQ
Test [17] can be described thus: probe aInhba binding on compound microarray – biochemical, small-molecule microarray, 635/667 nm fluorescence, primary screen (AID 1148).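 Also: score merges 667nm spot fluorescence with signal-to-noise for antibody binding to printed compounds.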 Particulars: higher = more signal.
The target of test [18] is Torsin-1A (Homo sapiens) (UniProt O14656). The test can be described thus: TOR1A wild-type binding on microarray – cell lysate, small-molecule microarray, lysate, 635/667 nm, primary screen (AID 1149). Particulars: COS7 hTOR1A-WT lysate, 635 nm fluorescence, higher = more signal.
Sequence of Torsin-1A (Homo sapiens) (O14656 whole entry, looked up): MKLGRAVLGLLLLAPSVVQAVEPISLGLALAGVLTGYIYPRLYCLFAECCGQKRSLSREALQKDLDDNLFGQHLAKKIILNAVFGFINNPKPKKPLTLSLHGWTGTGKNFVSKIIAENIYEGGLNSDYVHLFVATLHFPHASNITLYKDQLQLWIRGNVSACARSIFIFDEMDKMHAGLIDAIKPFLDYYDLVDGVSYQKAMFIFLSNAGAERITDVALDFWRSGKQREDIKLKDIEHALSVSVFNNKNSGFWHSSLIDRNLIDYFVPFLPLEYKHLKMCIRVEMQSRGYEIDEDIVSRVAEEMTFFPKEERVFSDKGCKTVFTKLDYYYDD
Test [19] shares this target. Kind of test: torsin A mutant lysate binding on microarrays – cell lysate, small-molecule microarray, COS7 lysate, 635/667 nm fluorescence, primary screen (AID 1150).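 Also: score pools 667 nm emission and signal to noise measuring lysate protein binding.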 Particulars: COS7 hTOR1A mutant lysate, 635 nm fluorescence, higher = more signal.
Test [20] relates to Sonic hedgehog protein (Shh). Kind of test: Sonic hedgehog microarray binding compounds – biochemical, small-molecule microarray, 635/667 nm fluorescence, primary screen (AID 1151).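 Also: Shh protein binding to compounds spotted on small-molecule microarray slides; score combines spot fluorescence intensity with signal-to-noise across triplicate slides.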 Particulars: 635 nm fluorescence, higher = more signal.

Sequence of Luciferin 4-monooxygenase (Photinus pyralis) (P08659 whole entry, looked up): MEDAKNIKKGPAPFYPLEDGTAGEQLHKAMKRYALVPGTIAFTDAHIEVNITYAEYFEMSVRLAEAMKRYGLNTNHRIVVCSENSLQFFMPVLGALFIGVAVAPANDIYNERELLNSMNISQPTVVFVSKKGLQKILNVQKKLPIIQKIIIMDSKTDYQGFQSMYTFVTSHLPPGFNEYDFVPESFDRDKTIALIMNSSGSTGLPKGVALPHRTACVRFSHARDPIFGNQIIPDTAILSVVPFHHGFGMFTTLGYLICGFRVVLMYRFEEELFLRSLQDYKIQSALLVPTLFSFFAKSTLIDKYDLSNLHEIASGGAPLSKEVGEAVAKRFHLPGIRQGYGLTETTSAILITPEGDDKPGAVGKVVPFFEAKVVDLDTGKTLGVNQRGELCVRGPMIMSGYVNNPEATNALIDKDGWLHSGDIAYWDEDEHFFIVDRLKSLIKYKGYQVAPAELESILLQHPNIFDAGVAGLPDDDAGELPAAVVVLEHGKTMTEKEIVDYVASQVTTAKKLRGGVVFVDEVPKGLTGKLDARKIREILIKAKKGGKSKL

In the case of `CCCCc1nc2c(c3c1C[C@H](C)OC3)CN(CCOc1ccccc1)CC2`, the composite z-score was 0.818 in [1]; 0.334 in test [2]; -0.117 in test [3]; 0.75 in test [4]; 0.766 in [5]; 0.913 in [6]. For the same compound, the composite z-score is 1.23 in test [8]; 0.38 in test [9]; 0.0426 in [11]; 0.501 in [16]; -0.1 in [17]; 0.599 in test [18]. The composite z-score in test [19] was -0.0271; in [20], 1.32. Besides, the z-score in [7] was 3.89; in test [10] it was -1.94 (inactive); in test [12], -1.65 (inactive); in test [13], -2.34 (inactive); in [14], 7.15 (inactive); in [15], -1.03 (inactive).
`CCOC(=O)[C@H](CC(C)C)NC(=O)CCC1CC(OC(=O)NCc2ccc3c(c2)OCO3)CC2(CCCC(COC(=O)NCC3CCCCC3)O2)O1` (stereo not given in full): the composite z-score is 1.18 in test [1]; 0.939 in test [2]; -0.217 in [3]; -0.195 in [4]; 1.18 in test [5]; 0.928 in [6]. Further, the composite z-score in test [8] amounted to 1.63; in [9], 0.584; in test [11] it was 0.222; in [16] it was 0.354; in test [17] it was 0.0471; in test [18], 0.0886. For the same compound, the composite z-score in test [19] was determined as 0.392; in [20] it was 1.52. For the same compound, the z-score in [7] was 0.0853; in test [10] it was 0.885 (inactive); in test [12] it was -1.86 (inactive); in test [13], -0.0968 (inactive); in test [14], -0.0732 (inactive); in test [15], 0.389 (inactive).
Turning to `CC(=O)O[C@H]1C2=CO[C@H](C)[C@H]3[C@H]4C5=C([C@H](O)[C@H]6O[C@H]6C5=O)[C@H](OC4C)[C@@]23C(=O)[C@@H]2O[C@@H]21` (stereo not given in full), the composite z-score in [1] is -0.497; in [2] it was 0.121; in [3], -0.703; in test [4], -0.331; in [5] it was -0.436; in test [6], 1.35. Further, the composite z-score in test [8] was 0.0873; in [9], -0.515; in test [11], 0.25; in [16], -0.458; in test [17], -0.292; in [18], -0.119. Also, the results for the composite z-score in test [19] and in test [20] were -0.279 and 0.604, respectively. In addition, the z-score was -0.837 in test [7]; -0.413 (inactive) in test [10]; -6.34 (inactive) in test [12]; 0.298 (inactive) in test [13]; 0.831 (inactive) in [14]; 16.6 (active) in [15].
`COc1ccc(COC(=O)NN=C2C[C@@H](O)[C@@H](O)[C@@H]3[C@@H]4C(=O)N(Cc5ccccc5)C(=O)[C@@H]4CC[C@H]23)cc1`: the composite z-score in test [1] was -0.382; in [2], -0.111; in test [3] it was 0.0115; in test [4], -0.519; in test [5], -0.311; in test [6] it was -0.977. Moreover, the composite z-score in [8] is -0.403; in test [9], 0.266; in [11], -0.419; in test [16], 0.273; in test [17], -0.753; in test [18], -0.429. Further, the composite z-score in [19] was -0.186; in test [20], -1.44. Moreover, the z-score was 0.235 in [7]; 0.893 (inactive) in [10]; -0.541 (inactive) in test [12]; 0.43 (inactive) in test [13]; 0.702 (inactive) in test [14]; -0.0005 (inactive) in test [15].
As to `CCc1cc2c(nc1CC)CCN(CCC(C)=NO[C@@H](C)c1cn([C@H](CO)Cc3ccccc3)nn1)C2`, the composite z-score is 1.62 in [1]; -0.452 in test [2]; -0.0908 in test [3]; 0.996 in test [4]; 0.595 in test [5]; 0.0391 in [6]. Further, the composite z-score in test [8] is 0.529; in test [9], 0.307; in test [11] it was -0.144; in test [16], 0.453; in [17] it was -0.0087; in test [18], 1.1. Also, the composite z-score in test [19] was found to be 0.216; in test [20], 0.961. The z-score in test [7] was 2.07; in [10] it was -0.896 (inactive); in test [12], -0.519 (inactive); in test [13], 0.434 (inactive); in [14], -0.892 (inactive); in test [15], -1.03 (inactive).
